PubChem BioAssay (EPA / NIEHS)
Active and inactive are the calls of the source. The calls were made as follows: active = hit-call score of the fitted dose curve at least 0.9, where 1 is the maximum; inactive = score below 0.9.

How the values were obtained:
Conditions in all cases: mRNA level, 48 h; actives raise or lower the signal
[1] = read-out: 3-Hydroxy-3-Methylglutaryl-CoA Synthase 2 (HMGCS2), HMGCS2 (gene 3158); assay: LTEA_HepaRG_HMGCS2: Life Technologies and Expression Analysis (LTEA) Assay for 3-Hydroxy-3-Methylglutaryl-CoA Synthase 2 (HMGCS2) using HepaRG (AID 2283504)
Method in brief: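 This steatosis marker was read as HMGCS2 mRNA change in HepaRG cells treated 48 h with up to 100 uM chemical. Normalisation used housekeeping genes; activity in either direction was fitted relative to 0.5% DMSO vehicle.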

HGF (gene 3082) = assay: LTEA_HepaRG_HGF: Life Technologies and Expression Analysis (LTEA) Assay for Hepatocyte Growth Facto (HGF) using HepaRG (AID 2283505)
Method in brief: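 Using HepaRG monolayers kept in 0.5% DMSO, chemicals were tested in duplicate over eight half-log concentrations from 100 uM for 48 h. Endpoint: HGF mRNA change relative to DMSO, normalized to ACTB/GAPDH/POLR2A.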

[2] = read-out: Insulin Like Growth Factor 1 (IGF1), IGF1 (gene 3479); assay: LTEA_HepaRG_IGF1: Life Technologies and Expression Analysis (LTEA) Assay for Insulin Like Growth Factor 1 (IGF1) using HepaRG (AID 2283506)
Method in brief: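 Expression measured by TaqMan qRT-PCR on a Fluidigm array, with three housekeeping genes for normalisation, after 48 h treatment of HepaRG cells. Top concentration 100 uM with half-log steps, 0.5% DMSO vehicle, bidirectional fit.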

[3] = read-out: Intercellular Adhesion Molecule 1 (ICAM1), ICAM1 (gene 3383); assay: LTEA_HepaRG_ICAM1: Life Technologies and Expression Analysis (LTEA) Assay for Intercellular Adhesion Molecule 1 (ICAM1) using HepaRG (AID 2283507)
Method in brief: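 Using the human liver line HepaRG, compounds are tested in duplicate over 48 h at concentrations up to 100 uM. Expression is determined by TaqMan qRT-PCR, normalized to endogenous controls, and analysed relative to 0.5% DMSO vehicle.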

[4] = read-out: Insulin-like growth factor-binding protein 1 (IGFBP1), IGFBP1 (gene 3484); assay: LTEA_HepaRG_IGFBP1: Life Technologies and Expression Analysis (LTEA) Assay for Insulin-like growth factor-binding protein 1 (IGFBP1) using HepaRG (AID 2283508)
Method in brief: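 HepaRG, 48 h, 8 conc. (max 100 uM, half-log), duplicates, 0.5% DMSO. Readout: TaqMan qRT-PCR, ACTB/GAPDH/POLR2A normalisation. Fit: bidirectional vs DMSO.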

[5] = read-out: Interleukin 6 (IL6), IL6 (gene 3569); assay: LTEA_HepaRG_IL6: Life Technologies and Expression Analysis (LTEA) Assay for Interleukin 6 (IL6) using HepaRG (AID 2283509)
Method in brief: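 Transcript levels, normalized to three housekeeping genes, were quantified by qRT-PCR after 48 h chemical treatment of HepaRG cells. Eight-point half-log series from 100 uM in 0.5% DMSO, duplicates. Fitted both directions against DMSO baseline.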

[6] = read-out: Potassium channel subfamily K member 1 (KCNK1), KCNK1 (gene 3775); assay: LTEA_HepaRG_KCNK1: Life Technologies and Expression Analysis (LTEA) Assay for Potassium channel subfamily K member 1 (KCNK1) using HepaRG (AID 2283511)
Method in brief: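 KCNK1 transcript measured by TaqMan qRT-PCR against three housekeeping genes, after HepaRG cells were treated 48 h with eight half-log concentrations (top 100 uM, 0.5% DMSO). Curves fitted bidirectionally relative to vehicle.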

[7] = read-out: Keratin 19 (KRT19), KRT19 (gene 3880); assay: LTEA_HepaRG_KRT19: Life Technologies and Expression Analysis (LTEA) Assay for Keratin 19 (KRT19) using HepaRG (AID 2283512)
Method in brief: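 Readout is qRT-PCR of KRT19 mRNA, normalized to ACTB, GAPDH and POLR2A, from HepaRG cells treated 48 h with eight-point half-log dilutions topping at 100 uM. Activity in either direction is scored relative to 0.5% DMSO vehicle.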

[8] = read-out: JUN Transcription Factor, JUN (gene 3725); assay: LTEA_HepaRG_JUN: Life Technologies and Expression Analysis (LTEA) Assay for JUN Transcription Factor using HepaRG (AID 2283513)
Method in brief: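 mRNA measured by TaqMan qRT-PCR after 48 h chemical exposure of HepaRG cultures; normalization to three housekeeping genes. Duplicate eight-point half-log curves from 100 uM in 0.5% DMSO; gain or loss fitted against DMSO baseline.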

[9] = read-out: Lipase C (LIPC), LIPC (gene 3990); assay: LTEA_HepaRG_LIPC: Life Technologies and Expression Analysis (LTEA) Assay for Lipase C (LIPC) using HepaRG (AID 2283514)
Method in brief: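 LIPC expression was quantified by qRT-PCR against three housekeeping genes (ACTB, GAPDH, POLR2A). Differentiated human HepaRG cells received eight half-log doses (top 100 uM, 0.5% DMSO) in duplicate for 48 h; fitting bidirectional relative to DMSO.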

[10] = read-out: Lipoprotein lipase (LPL), LPL (gene 4023); assay: LTEA_HepaRG_LPL: Life Technologies and Expression Analysis (LTEA) Assay for Lipoprotein lipase (LPL) using HepaRG (AID 2283515)
Method in brief: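 LPL transcript levels quantified by TaqMan qRT-PCR against three housekeeping genes after 48 h chemical treatment of HepaRG cells. Eight-point half-log series from 100 uM in 0.5% DMSO, tested in duplicate; bidirectional fitting versus vehicle.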

[11] = read-out: matrix metalloproteinase-10 (MMP10), MMP10 (gene 4319); assay: LTEA_HepaRG_MMP10: Life Technologies and Expression Analysis (LTEA) Assay for matrix metalloproteinase-10 (MMP10) using HepaRG (AID 2283517)
Method in brief: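 Expression measured by TaqMan qRT-PCR with ACTB/GAPDH/POLR2A normalisation after 48 h chemical exposure of HepaRG cells. Eight half-log concentrations, top 100 uM, 0.5% DMSO vehicle, duplicates; gain or loss fitted against vehicle.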

MYC, MYC (gene 4609) = assay: LTEA_HepaRG_MYC: Life Technologies and Expression Analysis (LTEA) Assay for MYC using HepaRG (AID 2283518)
Method in brief: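 Expression changes were scored by TaqMan qRT-PCR with ACTB, GAPDH and POLR2A normalization. Cultures in serum-free induction medium received duplicate 8-point concentration series, highest 100 uM, for 48 h; DMSO (0.5%) served as baseline.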

[12] = read-out: matrix metalloproteinase-3 (MMP3), MMP3 (gene 4314); assay: LTEA_HepaRG_MMP3: Life Technologies and Expression Analysis (LTEA) Assay for matrix metalloproteinase-3 (MMP3) using HepaRG (AID 2283519)
Method in brief: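 Fluidigm-based TaqMan qRT-PCR, normalized to ACTB, GAPDH and POLR2A and fitted bidirectionally versus 0.5% DMSO, measured transcript levels. Treatment: duplicate 48 h exposures of HepaRG cells, ~100,000/well, to eight half-log concentrations topping at 100 uM.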

[13] = read-out: Paternally Expressed 10 (PEG10), PEG10 (gene 23089); assay: LTEA_HepaRG_PEG10: Life Technologies and Expression Analysis (LTEA) Assay for Paternally Expressed 10 (PEG10) using HepaRG (AID 2283520);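 as to AC50: PEG10 transcript by qRT-PCR normalised to ACTB GAPDH and POLR2A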
Method in brief: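 PEG10 transcript measured by Fluidigm qRT-PCR, normalized to three housekeeping genes, in HepaRG cells treated 48 h (highest 100 uM, half-log steps, 0.5% DMSO vehicle). Cells plated 48 h before switching to serum-free induction medium.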

[14] = read-out: Interleukin 6 Receptor (IL6R), IL6R (gene 3570); assay: LTEA_HepaRG_IL6R: Life Technologies and Expression Analysis (LTEA) Assay for Interleukin 6 Receptor (IL6R) using HepaRG (AID 2283510)
Method in brief: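 IL6R transcript level by qRT-PCR after 48 h chemical exposure (8-point, half-log, max 100 uM, 0.5% DMSO vehicle) of HepaRG cells in serum-free induction medium. Normalized to three housekeeping genes; curves fitted in both directions relative to DMSO.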

[15] = read-out: MicroRNA 122 (MIR122), gene 406906; assay: LTEA_HepaRG_MIR122: Life Technologies and Expression Analysis (LTEA) Assay for MicroRNA 122 (MIR122) using HepaRG (AID 2283516); also: the transcript read is the microRNA miR-122
Method in brief: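 Expression measured by microfluidic qRT-PCR with three housekeeping genes for normalisation, after 48 h treatment of HepaRG cultures. Eight concentrations (top 100 uM, half-log steps, 0.5% DMSO vehicle) in duplicate; gain or loss fitted relative to vehicle.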

[16] = read-out: Nuclear factor NF-kappa-B p105 subunit (Homo sapiens) (UniProt P19838); assay: LTEA_HepaRG_NFKB1: Life Technologies and Expression Analysis (LTEA) Assay for Nuclear Factor Kappa B Subunit 1 (NFKB1) using HepaRG (AID 2283521);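 also: TaqMan qRT-PCR transcript normalised to ACTB GAPDH and POLR2A housekeeping genes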
Method in brief: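 Differentiated human HepaRG cells were exposed for 48 h in serum-free induction medium to eight concentrations (top 100 uM, half-log steps, 0.5% DMSO), in duplicate. NFKB1 mRNA was measured by TaqMan qRT-PCR, normalized to ACTB/GAPDH/POLR2A, and fitted bidirectionally against DMSO.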

[17] = read-out: Hypoxia-inducible factor 1-alpha (Homo sapiens) (UniProt Q16665); assay: LTEA_HepaRG_HIF1A: Life Technologies and Expression Analysis (LTEA) Assay for Hypoxia-inducible factor 1 (HIF1A) Trancription factor using HepaRG (AID 2283503)
Method in brief: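 HIF1A transcript level read by qRT-PCR (ACTB, GAPDH, POLR2A normalization) after 48 h chemical exposure of HepaRG cultures. Eight half-log concentrations, top 100 uM, 0.5% DMSO vehicle, duplicates; bidirectional curve fit against DMSO baseline.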

Measured: AC50

Nuclear factor NF-kappa-B p105 subunit (Homo sapiens), sequence (P19838 whole entry, looked up): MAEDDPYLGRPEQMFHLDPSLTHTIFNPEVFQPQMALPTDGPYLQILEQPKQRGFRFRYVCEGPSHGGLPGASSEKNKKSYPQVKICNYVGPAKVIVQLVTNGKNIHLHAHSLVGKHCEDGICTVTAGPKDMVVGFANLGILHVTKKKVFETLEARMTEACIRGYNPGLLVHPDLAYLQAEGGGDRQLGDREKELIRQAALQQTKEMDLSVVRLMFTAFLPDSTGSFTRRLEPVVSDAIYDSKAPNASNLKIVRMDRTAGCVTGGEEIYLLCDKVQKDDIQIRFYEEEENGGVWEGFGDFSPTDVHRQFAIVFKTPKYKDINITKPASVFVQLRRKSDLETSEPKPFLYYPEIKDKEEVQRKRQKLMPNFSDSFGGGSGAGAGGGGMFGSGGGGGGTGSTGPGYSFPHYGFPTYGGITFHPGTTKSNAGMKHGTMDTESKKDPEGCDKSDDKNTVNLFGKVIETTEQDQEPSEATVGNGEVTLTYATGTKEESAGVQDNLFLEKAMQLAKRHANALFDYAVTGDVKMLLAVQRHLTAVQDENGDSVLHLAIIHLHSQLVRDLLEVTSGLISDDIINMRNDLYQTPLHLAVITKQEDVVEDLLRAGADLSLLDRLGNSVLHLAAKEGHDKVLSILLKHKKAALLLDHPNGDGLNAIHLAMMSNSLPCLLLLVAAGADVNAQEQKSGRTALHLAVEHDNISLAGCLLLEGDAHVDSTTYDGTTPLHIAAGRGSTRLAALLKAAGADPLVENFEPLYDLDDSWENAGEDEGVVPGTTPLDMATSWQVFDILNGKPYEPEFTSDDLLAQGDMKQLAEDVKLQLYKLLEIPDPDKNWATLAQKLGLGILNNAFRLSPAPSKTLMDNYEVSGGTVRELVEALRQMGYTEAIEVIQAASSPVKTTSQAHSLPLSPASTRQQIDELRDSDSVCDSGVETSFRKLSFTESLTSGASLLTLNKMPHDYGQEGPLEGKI
Hypoxia-inducible factor 1-alpha (Homo sapiens), sequence (Q16665 whole entry, looked up): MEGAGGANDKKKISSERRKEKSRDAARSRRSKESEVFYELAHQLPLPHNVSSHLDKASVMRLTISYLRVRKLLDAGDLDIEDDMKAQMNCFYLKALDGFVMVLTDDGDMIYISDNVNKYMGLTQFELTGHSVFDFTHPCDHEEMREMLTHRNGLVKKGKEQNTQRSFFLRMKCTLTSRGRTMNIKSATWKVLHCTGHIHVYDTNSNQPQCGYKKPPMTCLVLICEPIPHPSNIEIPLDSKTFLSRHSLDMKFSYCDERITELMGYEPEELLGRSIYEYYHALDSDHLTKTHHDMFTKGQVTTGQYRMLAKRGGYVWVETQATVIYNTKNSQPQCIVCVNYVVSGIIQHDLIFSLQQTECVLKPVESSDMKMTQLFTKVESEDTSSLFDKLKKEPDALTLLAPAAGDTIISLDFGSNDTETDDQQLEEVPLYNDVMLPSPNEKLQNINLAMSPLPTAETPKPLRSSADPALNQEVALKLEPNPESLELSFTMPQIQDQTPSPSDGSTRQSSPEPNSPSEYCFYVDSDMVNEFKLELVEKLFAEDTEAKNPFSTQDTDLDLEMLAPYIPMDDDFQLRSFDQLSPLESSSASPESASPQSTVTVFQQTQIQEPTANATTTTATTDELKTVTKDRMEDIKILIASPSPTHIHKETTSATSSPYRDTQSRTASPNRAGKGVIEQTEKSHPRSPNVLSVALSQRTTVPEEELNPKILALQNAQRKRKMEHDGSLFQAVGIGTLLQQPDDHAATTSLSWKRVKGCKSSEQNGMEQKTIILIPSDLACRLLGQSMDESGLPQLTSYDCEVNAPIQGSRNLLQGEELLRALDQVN

Nc1cc(Cl)cc(C(=O)O)c1Cl
inactive: [1] | HGF (gene 3082) | [2] | [3] | [4] | [5] | [6] | [7] | [8] | [9] | [10] | [11] | MYC, MYC (gene 4609) | [12] | [13]

CN(C)C(=O)Nc1ccc(Cl)cc1
inactive: [1] | HGF (gene 3082) | [2] | [3] | [4] | [5] | [14] | [6] | [9] | [10] | [15] | [11] | MYC, MYC (gene 4609) | [12] | [13] | [16]

[As]#[In]
inactive: [17] | [1] | HGF (gene 3082) | [2] | [3] | [4] | [5] | [14] | [6] | [9] | [10] | [11] | MYC, MYC (gene 4609) | [12] | [13] | [16]

CCCCC(CC)COC(=O)c1ccc(C(=O)OCC(CC)CCCC)c(C(=O)OCC(CC)CCCC)c1 (stereo unspecified)
inactive: [1] | HGF (gene 3082) | [2] | [3] | [4] | [5] | [14] | [6] | [8] | [9] | [10] | [15] | [11] | MYC, MYC (gene 4609) | [12] | [13] | [16]

CC(C)N(Cc1ccccc1)C(=O)C(C)(C)C
active: [2] 25.6 µM | [13] 28.8 µM
inactive: [1] | HGF (gene 3082) | [3] | [5] | [14] | [6] | [7] | [9] | [10] | [15] | [11] | MYC, MYC (gene 4609) | [12] | [16]

O=C(Oc1ccc(Br)cc1)N1CCN2CCC1CC2
inactive: [1] | HGF (gene 3082) | [2] | [3] | [4] | [5] | [14] | [6] | [9] | [11] | MYC, MYC (gene 4609) | [12] | [13] | [16]
active: [10] 74.4 µM

c1ccc(C2CO2)cc1 (stereo unspecified)
inactive: [1] | HGF (gene 3082) | [2] | [3] | [4] | [5] | [14] | [6] | [7] | [9] | [10] | [15] | [11] | MYC, MYC (gene 4609) | [12] | [13]
